Measurements published in the supplement of paper PMC6522484.
± gives the standard deviation of the averaged measurements.

How the values were obtained:
DLD1 [1] = assay: cell viability (CellTiter-Glo) relative to plate median (fraction of plate median); higher = more viable cells; settings: 5 µM; treatment time 24 h; reporter: 7TFP
Procedure, shortened: (§1)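 Per-well firefly luciferase or CellTiterGlo luminescence, normalised to the plate median, is what is reported. It was measured in colorectal cancer cells with stable lentiviral TCF/Wnt firefly luciferase reporters after a 24 h treatment with library compounds at a final 5 µM. The mean of two independent replicates is given.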

HCT116 = assay: as above; settings: 5 µM; treatment time 24 h; reporter: TCF4/Wnt
Procedure, shortened: as §1

SW480 [2] = assay: as above; settings: 5 µM; treatment time 24 h; reporter: 7TFP
Procedure, shortened: as §1

DLD1 [3] = assay: TCF/Wnt firefly luciferase reporter signal relative to plate median (fraction of plate median); higher = higher Wnt reporter signal; settings: 5 µM; treatment time 24 h; reporter: 7TFP
Procedure, shortened: as §1

SW480 [4] = assay: as above; settings: 5 µM; treatment time 24 h; reporter: 7TFP
Procedure, shortened: as §1

| Compound | cell viability (DLD1 [1]) | cell viability (HCT116) | cell viability (SW480 [2]) | TCF/Wnt firefly luciferase reporter signal (DLD1 [3]) | TCF/Wnt firefly luciferase reporter signal (SW480 [4]) |
| --- | --- | --- | --- | --- | --- |
| CC(=O)Oc1ccc2c(c1C(C)C)CCC1C(C)(C)CCC[C@]21C (stereo not given in full) | 1.18 ± 0.22 | 1.15 ± 0.071 | 1.05 ± 0.05 | 0.98 ± 0.11 | 0.962 ± 0.047 |
| O=c1cc(-c2ccc(O)cc2)oc2ccc(O)cc12 | 1.11 ± 0.11 | 1.1 ± 0.099 | 1.035 ± 0.0071 | 1.03 ± 0.11 | 1.125 ± 0.0071 |
| COc1c(CC(=O)c2cc3c(cc2O)OC(C)(C)C(O)C3)ccc2c1C=CC(C)(C)O2 (stereo not given) | 1.02 ± 0.03 | 1.02 ± 0.035 | 0.911 ± 0.021 | 0.941 ± 0.039 | 0.929 ± 0.08 |
| COC(=O)C[C@H]1C(C)(C)[C@@H](OC(C)=O)[C@@H]2CC3=C4CC(=O)O[C@@H](c5ccoc5)[C@]4(C)CC[C@@H]3[C@@]1(C)C2=O | 0.9945 ± 0.0078 | 1.045 ± 0.0071 | 0.963 ± 0.018 | 0.993 ± 0.067 | 0.95 ± 0.041 |
| CC(C)c1ccc2c(c1)CC[C@H]1[C@](C)(CN)CCC[C@]21C | 1.04 ± 0.028 | 1.07 ± 0.092 | 1.06 ± 0.028 | 1.18 ± 0.071 | 1.03 ± 0.13 |
| CC(C)=CCC[C@@H](C)[C@@H]1CC[C@]2(C)C3=C(CC[C@@]12C)[C@@]1(C)CC[C@H](O)C(C)(C)[C@@H]1CC3 | 1.015 ± 0.0071 | 0.995 ± 0.021 | 0.989 ± 0.016 | 0.918 ± 0.23 | 1.02 ± 0.085 |
| COc1ccc2c(c1)c(CC(=O)O)c(C)n2C(=O)c1ccc(Cl)cc1 | 1.01 ± 0.016 | 0.785 ± 0.33 | 1.03 ± 0.028 | 1.08 ± 0.014 | 1.1 ± 0.014 |
| C#C[C@]1(O)CC[C@H]2[C@@H]3CCc4cc(OC)ccc4[C@H]3CC[C@@]21C | 0.952 ± 0.011 | 1.02 ± 0.021 | 0.986 ± 0.0085 | 0.981 ± 0.15 | 0.944 ± 0.059 |
| O=C(CCCN1CCN(c2ccccn2)CC1)c1ccc(F)cc1 | 1.03 ± 0.028 | 0.963 ± 0.12 | 0.994 ± 0.023 | 0.985 ± 0.064 | 1.01 ± 0.028 |
| C[C@@H]1O[C@@H](O[C@H]2[C@H](Oc3cc(O)c4c(=O)cc(-c5ccc(O)cc5)oc4c3)O[C@H](CO)[C@@H](O)[C@@H]2O)[C@H](O)[C@H](O)[C@H]1O | 1.04 ± 0.035 | 1.03 ± 0.054 | 0.98 ± 0.015 | 0.989 ± 0.013 | 1.02 ± 0.079 |
| CC(=O)Nc1c(I)cc(I)c(C(=O)O)c1I | 1 ± 0.16 | 0.987 ± 0.014 | 0.946 ± 0.055 | 0.995 ± 0.092 | 1.09 ± 0.099 |
| Cc1coc2c1C(=O)C(=O)c1c-2ccc2c1CCCC2(C)C | 1.03 ± 0.043 | 0.999 ± 0.016 | 1.05 ± 0.028 | 0.785 ± 0.064 | 0.994 ± 0.14 |
| CC(C)=CCc1cccc2c(C[C@@H]3NC(=O)[C@H](C)NC3=O)c[nH]c12 [Terezine D] | 1.03 ± 0.021 | 0.9635 ± 0.0021 | 0.981 ± 0.084 | 1.12 ± 0.31 | 0.92 ± 0.0099 |
| CCN(CC)CCOC(=O)C(Cc1cccc2ccccc12)CC1CCCO1 (stereo not given) | 1.095 ± 0.0071 | 1.02 ± 0.034 | 1.02 ± 0.033 | 0.874 ± 0.072 | 1.22 ± 0.37 |
| CN1[C@@H]2CC[C@H]1C[C@@H](OC(c1ccccc1)c1ccccc1)C2 | 1.03 ± 0.014 | 1.12 ± 0.014 | 1.05 ± 0.05 | 0.929 ± 0.16 | 0.982 ± 0.12 |
| COc1cccc2c1C(=O)c1c(O)c3c(c(O)c1C2=O)C[C@@](O)(C(=O)CO)C[C@@H]3O[C@H]1C[C@H](N)[C@@H](O)[C@H](C)O1 | 1.03 ± 0.028 | 0.589 ± 0.19 | 1.11 ± 0.13 | 1.16 ± 0.014 | 0.727 ± 0.082 |
| Oc1ccc(OCc2ccccc2)cc1 | 1.07 ± 0.05 | 0.975 ± 0.078 | 0.982 ± 0.017 | 1 ± 0.17 | 0.754 ± 0.05 |
| CO[C@H]1[C@H](O)[C@@H](O)[C@H](O)[C@H](O)[C@H]1O | 0.981 ± 0.018 | 0.953 ± 0.026 | 1.03 ± 0.014 | 1.11 ± 0.13 | 1.1 ± 0.092 |
| O=C(O)[C@@H](O)[C@H](O)[C@H](O)[C@@H](O)C(=O)O | 0.971 ± 0.023 | 1.03 ± 0.05 | 1 ± 0.051 | 1.06 ± 0.035 | 1.03 ± 0.028 |
| N#CN=C(NCCCCCCOc1ccc(Cl)cc1)Nc1ccncc1 | 0.954 ± 0.021 | 1.01 ± 0.03 | 0.87 ± 0.046 | 1.15 ± 0.057 | 1.14 ± 0.21 |
| CC(=O)O[C@H](CC(=O)[O-])C[N+](C)(C)C | 1.06 ± 0.05 | 0.958 ± 0.044 | 0.956 ± 0.043 | 0.94 ± 0.073 | 0.996 ± 0.0057 |
| CC12CCC3c4ccc(OCc5ccccc5)cc4CCC3C1C[C@@H](O)[C@@H]2O (stereo not given in full) | 1.08 ± 0.085 | 0.992 ± 0.026 | 1.01 | 0.95 ± 0.14 | 0.993 ± 0.025 |
| CC(C)[C@@H](C)/C=C/[C@@H](C)[C@H]1CC[C@H]2C3=CC=C4C[C@@H](O)CC[C@]4(C)[C@H]3CC[C@]12C | 1.05 ± 0.05 | 1.03 ± 0.14 | 1.14 ± 0.099 | 0.912 ± 0.079 | 1 ± 0.083 |
| CCCNC(=O)NS(=O)(=O)c1ccc(Cl)cc1 | 1.03 ± 0.11 | 0.991 ± 0.042 | 1.07 ± 0.2 | 0.968 ± 0.013 | 0.945 ± 0.016 |
| COc1cc2ccc(=O)oc2cc1O | 1.09 ± 0.064 | 1.09 | 1.12 ± 0.085 | 0.999 ± 0.059 | 0.892 ± 0.12 |
| CN1CCN(CCCN2c3ccccc3Sc3ccc(C(F)(F)F)cc32)CC1 | 0.999 ± 0.0014 | 1.08 ± 0.13 | 1.09 ± 0.028 | 1.21 ± 0.17 | 1.05 ± 0.14 |
| CN1CCN(C2=Nc3ccccc3Oc3ccc(Cl)cc32)CC1 | 0.901 ± 0.22 | 0.971 ± 0.055 | 0.927 ± 0.0028 | 0.898 ± 0.21 | 0.89 ± 0.12 |
